Molecules are shown by their SMILES. About 79,000 compounds went through this panel and 15% of them were active in at least one assay; those are over-represented in the sample as a whole. A number with no mark means an inactive call. Calls of active or inactive are those of the source. Rule as the data show it: active = growth inhibition above about 70%; inactive = the rest.

Assay [1] in a line: NCI Yeast Anticancer Drug Screen. Data for the rad50 strain (AID 155).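 Also: 0% = growth of vehicle-only cultures of the same strain.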 The following applies: S. cerevisiae rad50 strain growth inhibition, stronger effect = higher value. In outline: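 Relative growth inhibition (compound vs vehicle) was measured in yeast with a defined repair-gene alteration.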
Assay [2] can be described thus: NCI Yeast Anticancer Drug Screen. Data for the mec2-1 strain (AID 157). Particulars: S. cerevisiae mec2-1 strain, stronger effect = higher value. In outline:
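Cells of the genetically defined mec2-1 yeast strain are incubated with test compound. Inhibition of growth is calculated against vehicle-treated controls.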

Assay [3] is described as follows: NCI Yeast Anticancer Drug Screen. Data for the sgs1 mgt1 strain (AID 161).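 Also: 0% = growth of cultures given vehicle only.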 The following applies: S. cerevisiae sgs1 mgt1 strain, stronger effect = higher value. In outline: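 Read-out: growth inhibition vs vehicle controls. Cells: mutant yeast strain deficient in DNA damage repair.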
Assay [4] is described as follows: NCI Yeast Anticancer Drug Screen. Data for the cln2 rad14 strain (AID 165).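 Also: 0% = growth equal to vehicle treated cultures.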 Particulars: S. cerevisiae cln2 rad14 strain, stronger effect = higher value. In outline: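 The screen exposed genetically defined yeast (cln2 rad14) to test compounds and scored growth inhibition relative to vehicle-treated controls.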
A short description of assay [5]: NCI Yeast Anticancer Drug Screen. Data for the bub3 strain (AID 167). Particulars: S. cerevisiae bub3 mutant strain, stronger effect = higher value. In outline:
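Screening used yeast with an engineered genetic alteration affecting cell cycle control. Compound-exposed cultures were compared with vehicle cultures, and reduced growth was taken as inhibition.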

A short description of assay [6]: NCI Yeast Anticancer Drug Screen. Data for the mlh1 rad18 strain (AID 175). Particulars: S. cerevisiae mlh1 rad18 strain growth inhibition, stronger effect = higher value. In outline: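 Compound-treated yeast growth, normalised to vehicle controls. Strain bears defined DNA repair mutations.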
The mark [7] stands for this setting: at 5.0 µM (retest, dose inferred, filed as 0.5).
Where [8] appears, read: at 50.0 µM (retest, dose inferred, filed as 5.0).

Take `C[N+](C)(C)CCC(=O)c1ccco1`: the growth inhibition was 7% in assay [1] (setting [7]); 99% (active) in assay [1] (setting [8]); 99.5% (active) in assay [1] (at 50.0 µM); 16% in assay [2] (setting [7]); 100% (active) in assay [2] (setting [8]); 99.7% (active) in assay [2] (at 50.0 µM). Also, the growth inhibition in assay [3] (setting [7]) is 10%; in assay [3] (setting [8]), 99% (active); in assay [3] (at 50.0 µM), 99.5% (active); in assay [4] (setting [7]), 8%; in assay [4] (setting [8]), 99% (active); in assay [4] (at 50.0 µM) it was 96% (active). Moreover, the growth inhibition in assay [5] (setting [7]) was 7%; in assay [5] (setting [8]) it was 99% (active); in assay [5] (at 50.0 µM) it was 99.7% (active); in assay [6] (setting [7]), 4%; in assay [6] (setting [8]), 99% (active); in assay [6] (at 50.0 µM), 99.2% (active).

For `COc1ccc(C2Oc3c(cccc3OC)C=C2[N+](=O)[O-])cc1` (configuration not stated), the growth inhibition was 20% in assay [1] (setting [7]); 96% (active) in assay [1] (setting [8]); 40.5% in assay [1] (at 50.0 µM); 23% in assay [2] (setting [7]); 98% (active) in assay [2] (setting [8]); 40.1% in assay [2] (at 50.0 µM). In addition, the growth inhibition in assay [3] (setting [7]) was 40%; in assay [3] (setting [8]), 96% (active); in assay [3] (at 50.0 µM), 37.7%; in assay [4] (setting [7]), 12%; in assay [4] (setting [8]), 92% (active); in assay [4] (at 50.0 µM) it was -4.5%. Further, the growth inhibition in assay [5] (setting [7]) was 45%; in assay [5] (setting [8]), 96% (active); in assay [5] (at 50.0 µM), 45.2%; in assay [6] (setting [7]) it was 33%; in assay [6] (setting [8]) it was 98% (active); in assay [6] (at 50.0 µM), 44%.

Regarding `COC(=O)c1[nH]c(=O)c(C#N)c(C(=O)OC)c1C(=O)c1ccc2ccccc2c1`, the growth inhibition was -1% in assay [1] (setting [7]); 31% in assay [1] (setting [8]); 80.8% (active) in assay [1] (at 50.0 µM); -2% in assay [2] (setting [7]); 20% in assay [2] (setting [8]); 10.9% in assay [2] (at 50.0 µM). For the same compound, the growth inhibition in assay [3] (setting [7]) was -1%; in assay [3] (setting [8]), 25%; in assay [3] (at 50.0 µM), 67.6%; in assay [4] (setting [7]) it was 7%; in assay [4] (setting [8]), 32%; in assay [4] (at 50.0 µM), 20.3%. Besides, the growth inhibition in assay [5] (setting [7]) is 7%; in assay [5] (setting [8]), 41%; in assay [5] (at 50.0 µM), 24.6%; in assay [6] (setting [7]), 12%; in assay [6] (setting [8]) it was 44%; in assay [6] (at 50.0 µM) it was 80.8% (active).

As for `[NH-]c1ccccc1[S-].[NH-]c1ccccc1[S-].[Zn]`, the growth inhibition in assay [1] (setting [7]) was 0%; in assay [1] (setting [8]), 99% (active); in assay [1] (at 50.0 µM) it was 99.3% (active); in assay [2] (setting [7]), 11%; in assay [2] (setting [8]), 100% (active); in assay [2] (at 50.0 µM) it was 99.6% (active). Moreover, the growth inhibition in assay [3] (setting [7]) was 18%; in assay [3] (setting [8]) it was 100% (active); in assay [3] (at 50.0 µM), 102% (active); in assay [4] (setting [7]), 7%; in assay [4] (setting [8]) it was 98% (active); in assay [4] (at 50.0 µM), 96.3% (active). The growth inhibition in assay [5] (setting [7]) was 14%; in assay [5] (setting [8]), 99% (active); in assay [5] (at 50.0 µM), 99.4% (active); in assay [6] (setting [7]), 19%; in assay [6] (setting [8]), 99% (active); in assay [6] (at 50.0 µM), 99.2% (active).

With `O=[N+]([O-])/C(C(Cl)=C(Cl)Cl)=C(/Nc1ccccc1)Sc1ccccc1`, the growth inhibition was 62% in assay [1] (setting [7]); 99% (active) in assay [1] (setting [8]); 17.1% in assay [1] (at 50.0 µM); 41% in assay [2] (setting [7]); 99% (active) in assay [2] (setting [8]); 70.2% (active) in assay [2] (at 50.0 µM). The growth inhibition is 64% in assay [3] (setting [7]); 99% (active) in assay [3] (setting [8]); 66.5% in assay [3] (at 50.0 µM); 49% in assay [4] (setting [7]); 99% (active) in assay [4] (setting [8]); 23.8% in assay [4] (at 50.0 µM). In addition, the growth inhibition in assay [5] (setting [7]) was 51%; in assay [5] (setting [8]), 99% (active); in assay [5] (at 50.0 µM) it was 64.2%; in assay [6] (setting [7]), 78% (active); in assay [6] (setting [8]), 99% (active); in assay [6] (at 50.0 µM), 84.8% (active).

As to `CCN(CC)CCOC(=O)c1ccc(N=Nc2cc(Cl)c(C)cc2O)cc1`, the growth inhibition in assay [1] (setting [7]) is 26%; in assay [1] (setting [8]), 98% (active); in assay [1] (at 50.0 µM), 99.3% (active); in assay [2] (setting [7]) it was 29%; in assay [2] (setting [8]), 99% (active); in assay [2] (at 50.0 µM), 99.2% (active). Further, the growth inhibition in assay [3] (setting [7]) is 55%; in assay [3] (setting [8]), 99% (active); in assay [3] (at 50.0 µM), 95.2% (active); in assay [4] (setting [7]) it was 13%; in assay [4] (setting [8]), 98% (active); in assay [4] (at 50.0 µM), 99% (active). Moreover, the growth inhibition in assay [5] (setting [7]) is 58%; in assay [5] (setting [8]), 99% (active); in assay [5] (at 50.0 µM), 99.1% (active); in assay [6] (setting [7]), 28%; in assay [6] (setting [8]) it was 99% (active); in assay [6] (at 50.0 µM), 99.1% (active).

For the compound `CCCCCCCCCCCCCCCCCC(=O)OCC(O)COC(=O)CCCCCCCCCCCCCCCCC`, the growth inhibition in assay [1] (setting [7]) is -2%; in assay [1] (setting [8]), -5%; in assay [1] (at 50.0 µM), -7.45%; in assay [2] (setting [7]) it was 1%; in assay [2] (setting [8]), -3%; in assay [2] (at 50.0 µM), 15.6%. For the same compound, the growth inhibition in assay [3] (setting [7]) was -3%; in assay [3] (setting [8]) it was -21%; in assay [3] (at 50.0 µM) it was -8.65%; in assay [4] (setting [7]), 0%; in assay [4] (setting [8]), -13%; in assay [4] (at 50.0 µM), 38.4%. Further, the growth inhibition is 4% in assay [5] (setting [7]); 0% in assay [5] (setting [8]); 45.5% in assay [5] (at 50.0 µM); 2% in assay [6] (setting [7]); -1% in assay [6] (setting [8]); 2.55% in assay [6] (at 50.0 µM).

Consider `Clc1ccccc1CN1COc2c(ccc3cccnc23)C1`, for which the growth inhibition in assay [1] (setting [7]) is 9%; in assay [1] (setting [8]), 21%; in assay [1] (at 50.0 µM), 69%; in assay [2] (setting [7]) it was 12%; in assay [2] (setting [8]), 16%; in assay [2] (at 50.0 µM) it was 32.9%. The growth inhibition in assay [3] (setting [7]) was 7%; in assay [3] (setting [8]), 51%; in assay [3] (at 50.0 µM) it was 55.5%; in assay [4] (setting [7]) it was 0%; in assay [4] (setting [8]), 44%; in assay [4] (at 50.0 µM), 13.3%. Also, the growth inhibition in assay [5] (setting [7]) is 7%; in assay [5] (setting [8]), 31%; in assay [5] (at 50.0 µM), 26.1%; in assay [6] (setting [7]), 19%; in assay [6] (setting [8]) it was 72% (active); in assay [6] (at 50.0 µM) it was 41.6%.

`O=[N+]([O-])c1cc(I)c(O)c(/C=N/NS(=O)(=O)c2ccc(Cl)cc2)c1`: the growth inhibition was -3% in assay [1] (setting [7]); 11% in assay [1] (setting [8]); 88.5% (active) in assay [1] (at 50.0 µM); -8% in assay [2] (setting [7]); 1% in assay [2] (setting [8]); 75.1% (active) in assay [2] (at 50.0 µM). Further, the growth inhibition in assay [3] (setting [7]) is -1%; in assay [3] (setting [8]) it was 17%; in assay [3] (at 50.0 µM) it was 77.7% (active); in assay [4] (setting [7]), -9%; in assay [4] (setting [8]), -1%; in assay [4] (at 50.0 µM), 62.2%. The growth inhibition in assay [5] (setting [7]) is -6%; in assay [5] (setting [8]) it was -1%; in assay [5] (at 50.0 µM), 72% (active); in assay [6] (setting [7]) it was -2%; in assay [6] (setting [8]) it was 4%; in assay [6] (at 50.0 µM) it was 91.8% (active).

Source of the values: PubChem BioAssay (NCI).
